Drawing on PubChem BioAssay (NCATS), this text covers Potency and activity change, negative = inhibition for 45 compounds.

In assay [1] the test system is Zika virus NS2B-NS3 protease (unlinked complex). In words: Primary screen GU Rhodamine qHTS for Zika virus inhibitors: Unlinked NS2B-NS3 protease assay (AID 1347159). Note: nearly all actives have a fitted effect of over 60% in size. The method in brief:
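Buffer 10 mM Tris-HCl pH 8.0, 0.01% Tween 20. Unlinked protease 25 nM; compound preincubation 15 min, RT, protected from light. Substrate Rhod110, 1.5 microM; ~15% conversion in 15 min.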
For orientation: Quantitative high-throughput screening tests each substance at several concentrations.

Assay [2] relates to Zika virus NS2B-NS3 protease (linked construct). In words: Primary screen NINDS Rhodamine qHTS for Zika virus inhibitors (AID 1347160). Note: nearly all actives have a fitted effect of over 55% in size. The method in brief: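 Aprotinin served as in-plate control. Conditions: 25 nM linked NS2B-NS3, pH 8.0 Tris buffer, titrated compounds, 15 min preincubation and 15 min reaction with 1.5 microM Rhod110 substrate at room temperature.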

Inconclusive results are not listed. Unmarked numbers belong to inactive results. Activity calls are given as the source filed them. Calls come from the whole dose curve; as a rule, active = well fitted inhibition curve with a large enough effect; inconclusive = small, poorly fitted or top-dose-only effect; inactive = no such curve, though single readings can be large or run the other way.
% is set by controls: 0 for no effect and ±100 for the full control effect; potency is the fitted concentration of half-maximal effect.

As to `Cc1cc(-c2cc(OC(=O)c3ccccc3)ccc2Cl)cc2nnc(Nc3ccc(OCCN4CCCC4)cc3)nc12`, the Potency result in assay [1] and in assay [2] was “inactive” in each case.
On to `C=C1C(=O)OC2/C=C(\COC(C)=O)CC/C=C(\C=O)CC(OC(=O)CC(C)C)C12` (stereo not given), for which the Potency result in assay [1] and in assay [2] was “inactive” each time.
Turning to `OC1CCC(Nc2nc(-c3ccccc3)nc3[nH]ccc23)CC1` (stereo not given), the Potency result in assay [1] and in assay [2] was “inactive” each time.
Consider `NC(=O)c1cnc(N[C@@H]2CCCC[C@H]2N)nc1Nc1cccc(-n2nccn2)c1`, for which the Potency result in assay [1] and in assay [2] was “inactive” in each case.
Consider `CNC(C)C(=O)NC(C(=O)N1CCCC1C(=O)Nc1snnc1-c1ccccc1)C1CCCCC1` (stereo not given), for which the Potency result in assay [1] and in assay [2] was “inactive” throughout.
For the compound `C=C1C(=O)OC2/C=C(\CO)CC/C=C(\C=O)C(OC)C(OC(=O)C(C)CC)C12` (stereo not given), the Potency result in assay [1] and in assay [2] was “inactive” each time.
As to `O=C(NCC(=O)N1CCCC1)Nc1ccc2cnccc2c1`, the Potency entry in assay [1] and in assay [2] was “inactive” in each case.
In the case of `COc1ccc(CCc2nc3cc(-c4c(C)noc4C)ccc3n2CC(C)N2CCOCC2)cc1Cl` (stereo not given), the Potency result in assay [1] and in assay [2] was “inactive” throughout.
For `C[C@@H]1O[C@@H](O[C@H]2[C@H](OC(=O)[C@]34CCC(C)(C)C[C@H]3C3=CCC5[C@@]6(C)C[C@H](O)[C@H](O[C@@H]7O[C@H](C(=O)O)[C@@H](O)[C@H](O)[C@H]7O)[C@@](C)(CO)C6[C@H](O)C[C@@]5(C)[C@]3(C)C[C@H]4O)O[C@@H](CO)[C@@H]2O)[C@H](O)[C@H](O)[C@H]1O[C@@H]1OC[C@@H](O)[C@H](O[C@H]2OC[C@](O)(CO)[C@H]2O)[C@H]1O` (stereo not given in full), the activity change, negative = inhibition in assay [1] is 13.4% [at 19.1 µM]; in assay [2], -5.61% [at 10.7 µM].
With `CCc1cc2c(cc1CC)CC(NCC(O)c1ccc(O)c3[nH]c(=O)ccc13)C2` (stereo not given), the Potency entry in assay [1] and in assay [2] was “inactive” each time.
Take `CN1CCN(C2CCN(C(=O)Nc3cc(Oc4ccc(NC(=O)C5(C(=O)Nc6ccc(F)cc6)CC5)c(F)c4)ccn3)CC2)CC1`: the Potency entry in assay [1] and in assay [2] was “inactive” throughout.
In the case of `O=C(NCc1ccc(OC(F)(F)F)cc1)C1c2c(F)cccc2C(=O)N1CCc1ccccn1` (stereo not given), the Potency result in assay [1] and in assay [2] was “inactive” throughout.
As for `C=CCC1=C[C@]2(OC)[C@H](C)[C@@H](c3ccc4c(c3)OCO4)O[C@]2(OC)CC1=O`, the Potency entry in assay [1] and in assay [2] was “inactive” throughout.
Regarding `O=C(Nc1ccc(C(F)(F)F)cn1)N1CCN(c2ncccc2C(F)(F)F)CC1`, the Potency entry in assay [1] and in assay [2] was “inactive” in each case.
For the compound `CC(C)NCCCn1c(Sc2cc3c(cc2I)OCO3)nc2c(N)ncnc21`, the Potency entry in assay [1] and in assay [2] was “inactive” in each case.
As for `COc1cc(C[C@H]2C(=O)OC[C@@H]2Cc2ccc(OC)c(OC)c2)ccc1O`, the Potency entry in assay [1] and in assay [2] was “inactive” in each case.
Regarding `COc1ccc([C@H]2Cc3cccc(O)c3C(=O)O2)cc1OC`, the Potency result in assay [1] and in assay [2] was “inactive” in each case.
On to `CCCC(CCC)C(=O)Nc1ccn([C@@H]2O[C@H](CO)[C@@H](O)C2(F)F)c(=O)n1`, for which the Potency entry in assay [1] and in assay [2] was “inactive” in each case.
As to `COc1ccc2[nH]c(=O)c3c(c2c1)OC(C)(C)C=C3`, the Potency result in assay [1] and in assay [2] was “inactive” each time.
`COc1cc(N2CCC(N3CCN(C)CC3)CC2)ccc1Nc1ncc(Cl)c(Nc2ccccc2P(C)(C)=O)n1`: the Potency result in assay [1] and in assay [2] was “inactive” in each case.
In the case of `CC1OC2OC(=O)C3(C)CC4C5(CO5)C5=CC(=O)OC(C)(C)C5=CC(=O)C4(C)C(C1=O)C23` (stereo not given), the Potency in assay [1] is 15.8 µM (active); in assay [2] it was 12.6 µM (active).
Regarding `OC1C=C2C3CN(Cc4cc5c(cc43)OCO5)C2CC1O` (stereo not given), the Potency entry in assay [1] and in assay [2] was “inactive” in each case.
Turning to `CNC(=O)COC(=O)N1CCC(CCc2ccc(Cl)cc2)CC1`, the Potency entry in assay [1] and in assay [2] was “inactive” throughout.
On to `CC(C)CCNC(=O)[C@H](CC(C)C)NC(=O)[C@H]1O[C@@H]1C(=O)O`, for which the Potency result in assay [1] and in assay [2] was “inactive” each time.
Take `COC1CC(O[C@H]2CC[C@]3(C)C4CC[C@]5(C)C(C6=CC(=O)OC6)=CCC56OC46CC[C@@H]3C2)OC(C)C1O[C@@H]1O[C@H](CO[C@@H]2O[C@H](CO)[C@@H](O)[C@H](O)[C@H]2O)[C@@H](O)[C@H](O)[C@H]1O` (stereo not given in full): the Potency result in assay [1] and in assay [2] was “inactive” throughout.
`O=C(NCCN1CCC(n2c(=O)[nH]c3ccccc32)CC1)c1ccc2ccccc2c1`: the Potency result in assay [1] and in assay [2] was “inactive” in each case.
Consider `O=C(Nc1nc2cc(C(F)(F)F)cc(NC3CC3)n2n1)c1cccnc1`, for which the Potency result in assay [1] and in assay [2] was “inactive” each time.
Regarding `Cc1ccnn1-c1ccc(C(=O)N2CCN(S(=O)(=O)c3ccc(Cl)c(C(F)(F)F)c3)CC2)cc1`, the Potency result in assay [1] and in assay [2] was “inactive” throughout.
With `CCCCc1c(-c2ccc(OC)cc2)[nH]c2nccnc12`, the Potency entry in assay [1] and in assay [2] was “inactive” each time.
`Cc1[nH]c2ccc(F)cc2c1-c1nc2c3cccnc3c3ncccc3c2[nH]1`: the Potency entry in assay [1] and in assay [2] was “inactive” in each case.
For `O=c1cc(NCCCN[C@@H]2CCOc3c(Br)cc(Br)cc32)[nH]c2ccsc12`, the Potency result in assay [1] and in assay [2] was “inactive” each time.
Turning to `COc1ccccc1OCCNCC(O)CCOc1cccc2[nH]c3ccccc3c12` (stereo not given), the Potency entry in assay [1] and in assay [2] was “inactive” in each case.
As for `C/C=C(\C)C(=O)O[C@H]1C=CC(=O)O[C@H]1/C=C/[C@@H](O)[C@H](C)O`, the Potency result in assay [1] and in assay [2] was “inactive” throughout.
In the case of `C=C1C(=O)O[C@@H]2C[C@H](C)[C@@H]3CC(=O)C(C)=C3C[C@H]12`, the Potency result in assay [1] and in assay [2] was “inactive” throughout.
As to `O=C(NCCCn1ccnc1)c1cc(-c2ccco2)on1`, the Potency result in assay [1] and in assay [2] was “inactive” in each case.
As to `CCCC(Nc1nc(-c2ccc(NC(=O)NCC)c(OC)c2)ncc1C)c1cccnc1` (stereo not given), the Potency entry in assay [1] and in assay [2] was “inactive” throughout.
Regarding `CN1CCN(C2=Nc3ccccc3Nc3ccc(Cl)cc32)CC1`, the Potency entry in assay [1] and in assay [2] was “inactive” in each case.
As for `COc1cc(/C=N\NC(=O)c2ccc3c(c2)OCO3)ccc1OCc1ccccc1`, the Potency result in assay [1] and in assay [2] was “inactive” in each case.
With `COc1ccc2c(c1O[C@H]1CCNC1)CCC2`, the Potency entry in assay [1] and in assay [2] was “inactive” each time.
As to `C[C@@H]1O[C@@H](O[C@H]2CC[C@@]3(C)C(CC[C@]4(C)C3CC=C3[C@@H]5CC(C)(C)CC[C@]5(C(=O)O[C@@H]5O[C@H](CO)[C@@H](O)[C@H](O)[C@H]5O)CC[C@]34C)[C@]2(C)CO)[C@H](O)[C@H](O[C@@H]2O[C@H](CO)[C@@H](O)[C@H](O)[C@H]2O)[C@H]1O` (stereo not given in full), the Potency result in assay [1] and in assay [2] was “inactive” in each case.
As to `CCCc1ccc(OCC(=O)N(Cc2nc(-c3cccnc3)no2)C(C)C)cc1`, the Potency result in assay [1] and in assay [2] was “inactive” throughout.
`CCNc1nc(Nc2cc(F)c(C(=O)N3CCOCC3)cc2OC)ncc1C(F)(F)F`: the Potency entry in assay [1] and in assay [2] was “inactive” in each case.
Turning to `O=C([C@@H](Cc1cccc(C(F)(F)F)c1)NS(=O)(=O)c1cc(F)c2c(c1)CCNC2)N1CCCC1`, the Potency result in assay [1] and in assay [2] was “inactive” in each case.
On to `CC[N+]1(C/C2=C/CCCCCC2)CCC(NC(=O)C2c3cc(Cl)ccc3Oc3ccc(Cl)cc32)CC1` (stereo not given), for which the Potency entry in assay [1] and in assay [2] was “inactive” in each case.
`Cc1cc(N2CCN(C(=O)Oc3ccc(-c4ccccc4)cn3)CC2)c2ccccc2n1`: the Potency result in assay [1] and in assay [2] was “inactive” in each case.
